# According to PubChem BioAssay AID623888 (Vanderbilt Specialized Chemistry Center, 2012):
# Target: Metabotropic glutamate receptor 3 (Rattus norvegicus) (UniProt P31422)
# Assay: PubChem AID 623888
# Details: HEK/GIRK rat mGlu3, thallium flux fluorescence, Schild, at 30 µM; % glutamate max: glutamate max response with compound, stronger effect = lower value; glutamate response, % max: at 100 µM (top of the series), compound 30 µM
# Chain of Metabotropic glutamate receptor 3 (Rattus norvegicus) (P31422 whole entry, looked up): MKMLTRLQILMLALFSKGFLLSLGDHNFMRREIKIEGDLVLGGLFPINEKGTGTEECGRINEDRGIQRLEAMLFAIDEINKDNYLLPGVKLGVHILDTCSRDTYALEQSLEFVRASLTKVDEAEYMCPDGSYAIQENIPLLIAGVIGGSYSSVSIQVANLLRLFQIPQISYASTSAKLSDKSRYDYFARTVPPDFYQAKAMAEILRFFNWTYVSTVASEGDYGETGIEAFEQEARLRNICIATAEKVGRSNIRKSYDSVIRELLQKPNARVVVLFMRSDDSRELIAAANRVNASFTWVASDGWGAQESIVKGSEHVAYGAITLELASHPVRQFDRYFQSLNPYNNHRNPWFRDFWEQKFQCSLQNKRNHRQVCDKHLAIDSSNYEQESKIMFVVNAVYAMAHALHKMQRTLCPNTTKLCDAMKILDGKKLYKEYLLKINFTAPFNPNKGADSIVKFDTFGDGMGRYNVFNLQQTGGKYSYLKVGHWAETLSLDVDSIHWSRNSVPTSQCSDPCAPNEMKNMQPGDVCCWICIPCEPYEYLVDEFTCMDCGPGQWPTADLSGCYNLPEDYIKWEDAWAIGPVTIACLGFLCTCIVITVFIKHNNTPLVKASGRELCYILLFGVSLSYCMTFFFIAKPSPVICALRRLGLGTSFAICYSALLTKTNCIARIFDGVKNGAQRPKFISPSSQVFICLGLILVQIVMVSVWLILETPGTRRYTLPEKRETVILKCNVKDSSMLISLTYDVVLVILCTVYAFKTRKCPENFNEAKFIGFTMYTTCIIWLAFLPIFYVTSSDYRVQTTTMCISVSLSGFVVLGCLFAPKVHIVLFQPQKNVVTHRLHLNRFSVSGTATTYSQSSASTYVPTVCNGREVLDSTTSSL
smiles,measurement,value
COc1ccc(C#Cc2ccc(C(=O)N3CCC[C@@H](CO)C3)cc2)cc1,% glutamate max,1.37%
same,"glutamate response, % max",2.62
